Among the test systems are NCI-H23 lung; NCI-H226 lung; NCI-H322M lung; HOP-62 NSCLC; NCI-H460 lung; HOP-92 NSCLC; NCI-H522 lung; A549/ATCC NSCLC; 786-0 renal; COLO 205 colon; DU-145 prostate; K-562 leukemia; MALME-3M melanoma; MDA-MB-231 breast; RXF 393 renal; SF-268 CNS; SF-295 CNS; SF-539 CNS; UACC-257 melanoma; M14 melanoma.
Assay in all cases: NCI-60 one-dose screen, 48 h (100 = growth as untreated, 0 = no growth, -100 = all killed)
Holding throughout (details): 10 µM unless noted

The panel holds about 83,000 compounds, 20% with a hit somewhere; the sample as a whole holds those more often.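 Values shown are percent growth following 48 h exposure of cells in 96-well plates to a single concentration of compound; below 10 was considered active.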 A number with no mark means an inactive call. Active and inactive are the calls of the source.

`COc1ccc(C(=O)NC(=O)Nc2ccc3c(c2)NC(=O)/C3=C\c2[nH]c(C)c(C(=O)O)c2C)c(F)c1`: the growth is 48.9% in the assay on NCI-H23 lung; 67.1% in the assay with NCI-H226 lung; 45% in the assay with NCI-H322M lung; 64.9% with HOP-62 NSCLC; 69.8% in the assay with NCI-H460 lung; 63.9% in the assay with HOP-92 NSCLC. Also, the growth with NCI-H522 lung is 37.8%; with A549/ATCC NSCLC it was 47.6%; with 786-0 renal, 35%; with COLO 205 colon, 88.6%; in the assay on DU-145 prostate, 28.2%; with K-562 leukemia it was 62.6%. The growth with MALME-3M melanoma is -8% (active); with MDA-MB-231 breast, 63.5%; with RXF 393 renal, -21% (active); in the assay on SF-268 CNS it was 65.4%; with SF-295 CNS, 33.1%; in the assay with SF-539 CNS it was 47.8%. The growth with UACC-257 melanoma is 47.2%; with M14 melanoma it was 17.6%.

In the case of `S=c1ssnc1-c1ccccn1`, the growth with NCI-H23 lung was 44.5%; in the assay with NCI-H226 lung, 61.4%; with NCI-H322M lung, 66.5%; with HOP-62 NSCLC, 47.7%; in the assay on NCI-H460 lung it was 6.05% (active); in the assay on HOP-92 NSCLC, -4.36% (active). Moreover, the growth in the assay with NCI-H522 lung is -29.3% (active); in the assay with A549/ATCC NSCLC, 57.7%; with 786-0 renal, 18.1%; with COLO 205 colon, 43%; in the assay on DU-145 prostate it was 41.6%; in the assay on K-562 leukemia, -35.5% (active). Further, the growth with MALME-3M melanoma was 52%; with MDA-MB-231 breast, 44.3%; in the assay on RXF 393 renal it was -0.23% (active); in the assay with SF-268 CNS, 24.9%; in the assay on SF-295 CNS it was 40.4%; in the assay with SF-539 CNS, 14.5%. Besides, the values for the growth in the assay on UACC-257 melanoma and with M14 melanoma were 93.3% and 24.5%, respectively.

For the molecule `CCCCOc1c(N)cc(Cl)cc1C(=O)OCCN(CC)CC`, the growth with NCI-H23 lung was 104%; in the assay on NCI-H226 lung, 94.1%; with NCI-H322M lung it was 86%; in the assay on HOP-62 NSCLC, 91.8%; in the assay on NCI-H460 lung, 108%; with HOP-92 NSCLC, 89.6%. In addition, the growth with NCI-H522 lung was 53.1%; with A549/ATCC NSCLC, 86.5%; in the assay with 786-0 renal it was 92.8%; in the assay on COLO 205 colon, 115%; with DU-145 prostate it was 116%; with K-562 leukemia, 83.9%. The growth is 102% in the assay on MALME-3M melanoma; 101% in the assay with MDA-MB-231 breast; 125% in the assay with RXF 393 renal; 98.6% in the assay with SF-268 CNS; 101% with SF-295 CNS; 104% in the assay with SF-539 CNS. Besides, the growth was 78.3% with UACC-257 melanoma and 107% in the assay on M14 melanoma.

Consider `COc1ccc(-c2ccc(NC(=O)Nc3cccc(C(F)(F)F)c3)c(C)n2)cc1`, for which the growth with NCI-H23 lung is 47.6%; in the assay on NCI-H226 lung, 58.1%; in the assay on NCI-H322M lung it was 64.4%; in the assay with HOP-62 NSCLC, 68%; with NCI-H460 lung, 48.7%; with HOP-92 NSCLC, 68.8%. The growth with NCI-H522 lung was 28.5%; in the assay with A549/ATCC NSCLC, 42.5%; in the assay on 786-0 renal, 77.3%; in the assay on COLO 205 colon, 84.5%; with DU-145 prostate, 68.8%; in the assay on K-562 leukemia, 32.5%. Besides, the growth is 90.6% in the assay with MALME-3M melanoma; 68.6% in the assay on MDA-MB-231 breast; 85.9% with RXF 393 renal; 74.5% in the assay on SF-268 CNS; 47.6% in the assay on SF-295 CNS; 80.8% with SF-539 CNS. Further, the growth in the assay with UACC-257 melanoma was 61.4%; in the assay with M14 melanoma it was 37.2%.

On to `COc1cc(/C=C/C(=O)c2c(C)[n+]([O-])c3ccccc3[n+]2[O-])ccc1O`, for which the growth in the assay on NCI-H23 lung is 95.5%; in the assay with NCI-H226 lung, 98.5%; with NCI-H322M lung, 99.4%; with HOP-62 NSCLC, 125%; in the assay with NCI-H460 lung, 91.4%; in the assay on HOP-92 NSCLC, 42.2%. The growth in the assay on NCI-H522 lung was 71%; in the assay on A549/ATCC NSCLC, 103%; in the assay with 786-0 renal, 62.4%; with COLO 205 colon, 121%; with DU-145 prostate, 101%; in the assay on K-562 leukemia it was 85.2%. The growth is 103% with MALME-3M melanoma; 81.5% with MDA-MB-231 breast; 111% in the assay on RXF 393 renal; 95.5% in the assay on SF-268 CNS; 89.3% in the assay with SF-295 CNS; 100% in the assay with SF-539 CNS. In addition, the growth is 98.9% in the assay on UACC-257 melanoma and 103% in the assay with M14 melanoma.

With `CN(C)c1ccc(/C=c2\s/c(=C\C(=O)C(C)(C)C)[nH]c2=O)cc1`, the growth in the assay with NCI-H23 lung was 98%; in the assay on NCI-H226 lung, 101%; in the assay with NCI-H322M lung it was 86.7%; with HOP-62 NSCLC, 101%; in the assay on NCI-H460 lung it was 104%; in the assay with HOP-92 NSCLC, 94.5%. In addition, the growth in the assay with NCI-H522 lung is 78.1%; in the assay with A549/ATCC NSCLC, 79.7%; with 786-0 renal, 93.2%; with COLO 205 colon, 97.7%; in the assay on DU-145 prostate, 93.1%; in the assay with K-562 leukemia, 111%. In addition, the growth with MALME-3M melanoma is 93.6%; in the assay with MDA-MB-231 breast it was 118%; with RXF 393 renal, 122%; in the assay with SF-268 CNS it was 93.5%; in the assay with SF-295 CNS, 94.9%; in the assay with SF-539 CNS it was 96.6%. Further, the growth in the assay on UACC-257 melanoma was 96.1%; in the assay with M14 melanoma it was 101%.

Values taken from PubChem BioAssay (NCI).
